# Laboratory results published in PubChem BioAssay.
# The source made the active and inactive calls. Unless noted, no rule for the calls is given here. Where a SMILES comes first, the peptide text is derived from it. Bridges are numbered along the chain shown (N, C = ends). [ ]: non-standard residue; d: D form. The star is where a group is joined. Heptanoyl(5-Me) = CCC(C)CCCC(=O)*; Dab = NCC[C@H](N)C(=O)O
# Columns and labels:
# [1] = phospholipid biosynthesis inhibitors in animal cells, primary screen, cell-based, LOPAC library, screen 4 (AID 1347384); conditions: phospholipid biosynthesis inhibition screen, at 10 µM
# [2] = modifiers of HSF1 nuclear foci, imaging, Selleck Cancer Library (AID 1347162; in the data active = plate-normalised HSF1 focus index below about 0.46); conditions: human cells, at 10 µM; SSMD: measured here: HSF1 foci SSMD mean; cell count: measured here: cell number; plate-normalised HSF1 focus index: stronger effect = lower value
# [3] = liver-stage malaria parasite growth inhibition, primary screen, cell-based, HepG2, luciferase luminescence, HepG2 viability (AID 624349; in the data active = parasite load remaining mostly below about 12%, no sharp cut-off; inactive = mostly above about 10%;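 also: 100% = mean of DMSO negative control wells on the same plate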); conditions: P. berghei liver stage in HepG2, luciferase luminescence, concentration not given here; parasite load remaining: stronger effect = lower value; viability: measured here: HepG2 viability without parasites
# [4] = survival rescue of mitochondrial mutant cells in low glucose, primary screen, MELAS cybrids, Rieske KO mouse fibroblasts, CellTiter-Glo (AID 1508586;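 active = mean z-score across replicates of 1.96 or higher in either the MELAS or the Rieske mutant cell line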;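 also: z relative to plate mean and SD of compound and empty wells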)
# [5] = viability rescue of complex I mutant cybrids, primary screen, cell-based, galactose medium, ATP luminescence (AID 1645843;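 active = z-score of at least 1.8 in each of two replicates, scored against plate mean and spread of sample wells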;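 also: positive z means more ATP and so rescue of galactose-driven cybrid death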); conditions: complex I mutant cybrid cells, 72 h, stronger effect = higher value
# [6] = molecular target: NAD(+) hydrolase SARM1 (Homo sapiens) (UniProt Q6SZW1); experiment: SARM1 TIR NADase inhibitors, cell lysate, NAD-Glo luminescence (AID 1508614;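 active = compound whose remaining NAD level is above about 45 nM, limit read from the data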;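 also: higher remaining NAD means stronger inhibition of SARM1 NADase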); conditions: SAM-TIR HEK293T lysate NADase, at 1 µM, stronger effect = higher value
# Chain of NAD(+) hydrolase SARM1 (Homo sapiens) (Q6SZW1 whole entry, looked up): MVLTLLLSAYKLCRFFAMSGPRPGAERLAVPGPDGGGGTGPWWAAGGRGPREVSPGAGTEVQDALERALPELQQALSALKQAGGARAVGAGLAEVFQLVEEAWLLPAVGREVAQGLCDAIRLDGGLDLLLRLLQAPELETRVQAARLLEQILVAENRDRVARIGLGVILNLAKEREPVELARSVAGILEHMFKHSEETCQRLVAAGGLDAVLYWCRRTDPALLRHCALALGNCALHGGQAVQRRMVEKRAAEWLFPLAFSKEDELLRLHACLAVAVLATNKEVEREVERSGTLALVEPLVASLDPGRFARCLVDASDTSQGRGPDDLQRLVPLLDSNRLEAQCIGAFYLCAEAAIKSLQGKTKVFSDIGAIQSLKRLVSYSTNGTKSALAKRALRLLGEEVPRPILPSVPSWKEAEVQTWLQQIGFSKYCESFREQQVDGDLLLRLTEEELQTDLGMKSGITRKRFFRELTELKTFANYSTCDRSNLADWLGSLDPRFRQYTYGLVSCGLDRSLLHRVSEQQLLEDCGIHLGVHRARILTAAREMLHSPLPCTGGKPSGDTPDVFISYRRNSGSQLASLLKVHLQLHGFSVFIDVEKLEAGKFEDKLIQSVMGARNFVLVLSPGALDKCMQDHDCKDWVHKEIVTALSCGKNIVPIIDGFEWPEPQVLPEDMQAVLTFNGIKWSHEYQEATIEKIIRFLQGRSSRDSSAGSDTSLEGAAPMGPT
# [7] = tested on: Hepatitis C virus NS3 helicase; experiment: HCV NS3 helicase inhibitors, primary screen, biochemical, fluorescence polarization, LOPAC1280 library (AID 687035; in the data active = inhibition above about 37%); conditions: Purified HCV NS3 helicase, Cy5-dT15 ssDNA binding fluorescence polarization; stronger effect = higher value; concentration not given here
# [8] = Cy5 fluorescence quenching or enhancement artefacts, artefact control for HCV NS3 helicase inhibitor project, biochemical, LOPAC1280 (AID 687037); conditions: Cy5-DNA-NS3h complex fluorescence interference counterscreen
# [9] = MELAS cybrid survival, CellTiter-Glo 48 h, stronger effect = higher value
# [10] = Rieske KO mouse fibroblast survival, CellTiter-Glo 72 h
smiles,measurement,setting,value
CO[C@H]1C[C@@H]2CC[C@@H](C)[C@@](O)(O2)C(=O)C(=O)N2CCCC[C@@H]2C(=O)OC([C@H](C)C[C@@H]2CC[C@@H](OC(=O)C(C)(CO)CO)[C@H](OC)C2)CC(=O)[C@H](C)/C=C(\C)[C@@H](O)[C@@H](OC)C(=O)[C@H](C)C[C@H](C)/C=C/C=C/C=C/1C (some centres not stated),outcome,[1],inactive
CC1=NN(c2ccc(C(=O)O)cc2)C(=O)/C1=C\c1ccc(-c2cc(C)c(C)cc2[N+](=O)[O-])o1,SSMD,[2],1.04
same,cell count,[2],6690
same,plate-normalised HSF1 focus index,[2],1.07 (inactive)
COC(=O)[C@H](CCCN=C(N)N)NS(=O)(=O)c1ccc(C)cc1,SSMD,[2],1.44
same,cell count,[2],7120
same,plate-normalised HSF1 focus index,[2],1.08 (inactive)
Cc1cc(Nc2ncc3cc(-c4c(Cl)cccc4Cl)c(=O)n(C)c3n2)ccc1F,outcome,[1],inactive
CC[N+](CC)(CC)CC,outcome,[1],inactive
CCOC(=O)c1ccc(C#Cc2ccc3c(c2)CC(C)(C)CS3)nc1,outcome,[1],inactive
COCCN1C2=C(C(=O)c3ccccc3C2=O)N(Cc2cnccn2)C1C (configuration not stated),SSMD,[2],2.27
same,cell count,[2],6910
same,plate-normalised HSF1 focus index,[2],1.13 (inactive)
CCOC(=O)CN1C(=O)c2ccc3c4c(ccc(c24)C1=O)C(=O)N(CC(=O)OCC)C3=O,outcome,[1],inactive
O=C(O)C1=CS[C@@H]2/C(=C\c3cnc4n3CCOC4)C(=O)N12,outcome,[1],inactive
CO[C@H]1C[C@@H]2CC[C@@H](C)[C@@](O)(O2)C(=O)C(=O)N2CCCC[C@H]2C(=O)O[C@H]([C@@H](C)C[C@@H]2CC[C@@H](OCCO)[C@H](OC)C2)CC(=O)[C@H](C)/C=C(\C)[C@@H](O)[C@@H](OC)C(=O)[C@H](C)C[C@H](C)/C=C/C=C/C=C/1C,SSMD,[2],2.84
same,cell count,[2],6750
same,plate-normalised HSF1 focus index,[2],1.15 (inactive)
CCOC(=O)C1=C(O)C(=O)N(c2ccccc2)C1,SSMD,[2],2.7
same,cell count,[2],7070
same,plate-normalised HSF1 focus index,[2],1.16 (inactive)
CC[C@@H](C(=O)[C@@H](C)[C@@H](O)[C@H](C)[C@@H]1O[C@@H]([C@@H](CC)C(=O)O)CC[C@@H]1C)[C@H]1O[C@]2(C=C[C@@H](O)[C@]3(CC[C@@](C)([C@H]4CC[C@](O)(CC)[C@H](C)O4)O3)O2)[C@H](C)C[C@@H]1C,SSMD,[2],4.08
same,cell count,[2],7580
same,plate-normalised HSF1 focus index,[2],1.26 (inactive)
COc1c/c(=C2/C=c3ccccc3=N2)[nH]/c1=C\c1[nH]c(C)cc1C,SSMD,[2],-6.15
same,cell count,[2],7490
same,plate-normalised HSF1 focus index,[2],0.614 (inactive)
Nc1ncnc2c1ncn2[C@@H]1O[C@H](COP(=O)(O)CP(=O)(O)OP(=O)(O)O)[C@H](O)C1O (some centres not stated),outcome,[1],inactive
C[C@H](CSC(=O)c1ccccc1)C(=O)N1C[C@@H](Sc2ccccc2)CC1C(=O)O (some centres not stated),outcome,[1],inactive
OC[C@H]1O[C@@H](n2cnc3c2NC=NC[C@H]3O)CC1O (some centres not stated),SSMD,[2],3.2
same,cell count,[2],7070
same,plate-normalised HSF1 focus index,[2],1.17 (inactive)
O.O.[NH2-].[NH2-].[NH2-].[NH2-].[NH2-].[NH2-].[NH2-].[NH2-].[NH2-].[NH2-].[NH2-].[NH2-].[NH2-].[NH2-].[Ru+4].[Ru+5].[Ru+5],outcome,[1],inactive
C[N+](C)(C)CCOP(=O)(O)OP(=O)(O)OC[C@H]1O[C@@H](n2ccc(N)nc2=O)C(O)[C@H]1O (some centres not stated),outcome,[1],inactive
N=c1ccn2c(n1)OC1C(O)[C@@H](CO)O[C@H]12 (some centres not stated),outcome,[1],inactive
COC(=O)c1ccc(O)c(NC(=O)COc2ccc(C34CC5CC(CC(C5)C3)C4)cc2)c1,SSMD,[2],-6.52
same,cell count,[2],7200
same,plate-normalised HSF1 focus index,[2],0.766 (inactive)
C[C@@H]1CCN(C(=O)C(CCCN=C(N)N)NS(=O)(=O)c2cccc3c2NC[C@H](C)C3)C(C(=O)O)C1 (some centres not stated),outcome,[1],inactive
CC1=NN(c2cccc(C(=O)O)c2)C(=O)/C1=C\c1ccc(-c2ccc(Cl)c(C(=O)O)c2)o1,outcome,[1],inactive
CCCCCc1ccc(/C=C/C(=O)Nc2cc(Cl)ccc2C(=O)O)cc1,outcome,[1],inactive
c1ccc(-c2cnn3cc(-c4ccc(OCCN5CCOCC5)cc4)cnc23)cc1,outcome,[1],inactive
CO/N=C(\C(=O)N[C@@H]1C(=O)N2C(C(=O)O)=C(CSc3nc(=O)c(=O)[nH]n3C)CSC12)c1csc(N)n1 (some centres not stated),outcome,[1],inactive
CCOc1ncc(S(=O)(=O)N2CCN(CC)CC2)cc1-c1nc2c(CC)n(CCOC)nc2c(=O)[nH]1,outcome,[1],inactive
O=c1c2ccccc2[nH]c(=S)n1CCN1CCC(=C(c2ccc(F)cc2)c2ccc(F)cc2)CC1,parasite load remaining,[3],40.1% (inactive)
same,viability,[3],100%
same,SSMD,[2],4.04
same,cell count,[2],6860
same,plate-normalised HSF1 focus index,[2],1.24 (inactive)
Cc1c(CN2CC(=O)N(Cc3ccccc3)CC(O)C2)c(=O)n(-c2ccccc2)n1C (configuration not stated),z-score,[4]; [9],0.325 (inactive)
same,z-score,[4]; [10],-0.72
same,z-score,[5],0.83 (inactive)
CCC(C)CCCC(=O)N[C@@H](CCN)C(=O)N[C@H](C(=O)N[C@@H](CCN)C(=O)N[C@H]1CCNC(=O)[C@H]([C@@H](C)O)NC(=O)[C@H](CCN)NC(=O)[C@H](CCN)NC(=O)[C@H](CC(C)C)NC(=O)[C@@H](CC(C)C)NC(=O)[C@H](CCN)NC1=O)[C@@H](C)O (stereo partly drawn) ({Heptanoyl(5-Me)}-[Dab]T[Dab][Dab][Dab][dL]L[Dab][Dab]T; lactam 4-C),z-score,[4]; [9],-0.0594 (inactive)
same,z-score,[4]; [10],0.188
CO/N=C(\C(=O)N[C@@H]1C(=O)N2C(C(=O)OC(C)OC(C)=O)=C(COC(N)=O)CS[C@H]12)c1ccco1 (some centres not stated),z-score,[4]; [9],0.525 (inactive)
same,z-score,[4]; [10],0.0681
same,remaining NAD,[6],10 nM (inactive)
CN1[C@@H]2CC[C@@H]1CC(OC(=O)C(CO)c1ccccc1)C2 (some centres not stated),z-score,[4]; [9],0.0633 (inactive)
same,z-score,[4]; [10],-0.0663
COc1cccc2c1C(=O)c1c(O)c3c(c(O)c1C2=O)C[C@@](O)(C(=O)CO)C[C@@H]3O[C@@H]1C[C@H](N)[C@@H](O)[C@H](C)O1,z-score,[4]; [9],6.67 (active)
same,z-score,[4]; [10],-1.72
CC=C(C)C(=O)O[C@H]1[C@H](OC(C)=O)C2(CO)C(CC1(C)C)C1=CCC3C4(C)CCC(OC5O[C@H](C(=O)O)[C@@H](O[C@@H]6O[C@H](CO)[C@@H](O)[C@H](O)[C@H]6O)[C@H](O)[C@H]5O[C@@H]5O[C@H](CO)C(O)[C@H](O)[C@H]5O)[C@](C)(CO)C4CCC3(C)[C@]1(C)C[C@H]2O (some centres not stated),z-score,[4]; [9],0.702
same,z-score,[4]; [10],2.95
COc1cc(Br)c(C[N+]2(CCOCCC3CC[C@H]4C[C@@H]3C4(C)C)CCOCC2)cc1OC (some centres not stated),z-score,[4]; [9],-1.55 (inactive)
same,z-score,[4]; [10],0.547
CN(C)C(=O)N=NC(=O)N(C)C,inhibition,[7],-4% (inactive)
same,fluorescence ratio (interference),[8],1 (inactive)
same,outcome,[1],inactive
C[N+]1(C)[C@@H]2CC(OC(=O)C(CO)c3ccccc3)C[C@H]1[C@@H]1O[C@@H]12 (some centres not stated),z-score,[4]; [9],-0.282 (inactive)
same,z-score,[4]; [10],0.781
N[C@@H](C(=O)N[C@@H]1C(=O)N2C(C(=O)O)=C(Cl)CC[C@H]12)c1ccccc1,z-score,[4]; [9],0.0513 (inactive)
same,z-score,[4]; [10],-0.0591
CCN(CC)c1ncnc2c1ncn2[C@@H]1O[C@H](COP(=O)(O)OP(=O)(O)C(Br)(Br)P(=O)(O)O)[C@@H](O)[C@H]1O,outcome,[1],inactive
C#C[C@]1(OC(C)=O)CC[C@H]2[C@@H]3CCC4=CC(=NO)CC[C@@H]4[C@H]3CC[C@@]21CC,z-score,[4]; [9],0.995 (inactive)
same,z-score,[4]; [10],0.685
COC1CN(C(=O)Cn2nc(-c3ccccc3)c3ccccc3c2=O)CC(=O)N(Cc2ccccc2)C1 (configuration not stated),z-score,[4]; [9],-0.199 (inactive)
same,z-score,[4]; [10],0.0204
same,z-score,[5],1.58 (inactive)
Nc1nc(CC(=O)Nc2ccc(CCNC[C@H](O)c3ccccc3)cc2)cs1,z-score,[4]; [9],0.235 (inactive)
same,z-score,[4]; [10],0.0504
CO[C@H]1/C=C/O[C@@]2(C)Oc3c(C)c(O)c4c(O)c(c(/C=N/N5CCN(C6CCCC6)CC5)c(O)c4c3C2=O)NC(=O)/C(C)=C\C=C\[C@H](C)[C@H](O)[C@@H](C)[C@@H](O)[C@@H](C)[C@H](OC(C)=O)[C@@H]1C,z-score,[4]; [9],0.699 (inactive)
same,z-score,[4]; [10],0.251
